Assay outcomes (PubChem BioAssay)
Rows were chosen to be rich in hits. Some 5.4% of all compounds tested hit in one or more screens of this group.
Vaccinia Venus: qHTS for Stage-Specific Inhibitors of Vaccinia Orthopoxvirus: Venus Reporter Primary qHTS; Vaccinia virus Venus reporter expression, fluorescence; Potency, µM (doses to about 36.5 µM), without a hit: at the top dose activity change, negative = inhibition, usual class: inhibitors; hit rate 0.46% among 330,000; calls by dose curve; tested in A549 cells; note: nearly all actives have a fitted effect of over 30% in size
Lassa entry inh: qHTS for Inhibitors of binding or entry into cells for Lassa Virus | Lassa virus pseudotype entry inhibition, cell reporter | Potency, µM (highest dose often 37.9 µM), inactives show at the top dose activity change, negative = inhibition, hits mostly inhibitors | hit rate 1.2% among 300,000; calls by dose curve; tested in HEK293 cells; note: nearly all actives have a fitted effect of over 50% in size
Marburg entry inh: qHTS for inhibitors of binding or entry into cells for Marburg Virus; Marburg virus pseudotyped entry inhibition, cell reporter; Potency, µM (doses to about 37.8 µM), for the others: top-dose activity change, negative = inhibition, actives largely listed as inhibitors; hit rate 1.8% among 300,000; AID 540276, 2011; calls by dose curve; tested in HEK293 cells
FMDV inh: High Throughput Screening for Foot and Mouth Disease Virus Antivirals; hit rate 1.2% among 410,000; FMDV antiviral cell-based qHTS; Potency, µM (highest dose often 57.9 µM), for inactives: at the highest dose activity change, negative = inhibition, actives largely listed as inhibitors; calls by dose curve; tested in HEK293T cells; note: read-out not given here; nearly all actives have a fitted effect of over 45% in size
VACV mCherry inh: qHTS for Stage-Specific Inhibitors of Vaccinia Orthopoxvirus: mCherry Reporter Primary qHTS | Vaccinia virus mCherry reporter infection, fluorescence | Potency, µM (doses to about 36.5 µM), for inactives: at the highest dose activity change, negative = inhibition, actives largely listed as inhibitors | hit rate 0.63% among 310,000; calls by dose curve; tested in A549 cells; note: nearly all actives have a fitted effect of over 35% in size
Sm TGR inh: qHTS Assay for the Inhibitors of Schistosoma Mansoni Peroxiredoxins. Schistosoma mansoni thioredoxin glutathione reductase (TGR), Q962Y6. purified TGR, DTNB reduction, TNB absorbance 405 nm. Potency, µM (top dose mostly 114 µM), for the others: at the highest dose activity change, negative = inhibition, usual class: inhibitors. hit rate 3% among 360,000; active = well fitted inhibition curve with a large enough effect; inconclusive = small, poorly fitted or top-dose-only effect; inactive = no such curve, though single readings can be large or run the other way; note: nearly all actives have a fitted effect of over 60% in size
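Kinetic colorimetric format: TGR-catalysed, NADPH-driven DTNB reduction monitored via TNB absorbance. Enzyme dispensed at 20 nM; compound exposure 15 min at room temperature before reaction start.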
The depositor's hits bear a star; i = inactive; ? = inconclusive; · = no result given; [ ] = dose if it differs, or a comment. % is set by controls: 0 for no effect and ±100 for the full control effect; potency is the fitted concentration of half-maximal effect.

SMILES	Vaccinia Venus	Lassa entry inh	Marburg entry inh	FMDV inh	VACV mCherry inh	Sm TGR inh
CC(=O)C(=Nc1ccc(Cl)cc1Cl)NNc1cccc(Cl)c1	?	10µM*	?	24%	-6%[1.46 µM]	?
NC(=O)c1cc([N+](=O)[O-])ccc1NCc1ccc(F)cc1	-21%	·	·	44%	-21%	-8%
CCOc1ccc(NC(=O)c2c(NCc3cc(OC)c(OC)cc3OC)sc3c2CCCC3)cc1	-10%	10%[46.1 µM]	·	-2%	-17%	-27%
CC(=O)C1=C(c2ccc(Br)cc2)N(C(C)=O)n2c(nnc2C2CCCCC2)S1	-9%	-1%[46.1 µM]	·	-16%	-14%	17%
Cc1ccc(C(=O)N/N=C\c2ccc([N+](=O)[O-])s2)cn1	-26%	?	14%	?	-3%	?
COc1cccc(C2=CC(c3ccccc3)n3ncnc3N2)c1 (centres undefined)	·	·	2%	·	·	14µM*
CC(=O)c1ccc(NC(=O)/C=C/c2ccc(C)o2)cc1	-5%	10%[46.1 µM]	?	29%	-11%	11µM*
CCOc1cccc(N2C(=O)CC(N3CCN(c4nc5ccccc5s4)CC3)C2=O)c1 (centres undefined)	-11%	-6%	3%	?	i	?
NS(=O)(=O)c1cccc(NC(=O)CCSc2ccc(Cl)cc2)c1	2%	2%	6%	-4%	-2%	18µM*
CN(C)CCNC(=O)c1cccc2nc3c(ccc4ccccc43)nc12	11µM*	?	?	-24%	?	·
Cc1ccc(-c2nc(CS(=O)CC(=O)N3CCN(c4ccc(Cl)cc4)CC3)c(C)o2)cc1 (centres undefined)	?	?	·	-24%	-15%	?
C=CCNc1nc(-c2ccccn2)nnc1-c1ccccc1	?	?	?	-10%	28µM*	-10%
COc1ccc(-n2cc(-c3ccc(C)cc3)[n+]3c2SCC3)cc1	-26%	?	1.3µM*	11µM*	i	-6%
CCc1ccc(CNC(=O)CCc2c(C)nn(-c3ccc(N4CCCCC4)nn3)c2C)cc1	-9%	?	·	16%	-10%	8%
CCN(C(=O)COC(=O)CCOc1cc(C)ccc1C)c1c(N)n(Cc2ccccc2)c(=O)[nH]c1=O	·	·	·	-25%	·	·
Cc1ccc(-c2cc(C(=O)OCC(=O)N(C)C3CCS(=O)(=O)C3)c3ccccc3n2)o1 (centres undefined)	2%	-11%	?	-2%	-12%	14µM*
CCOC(=O)c1cc(-c2ccccc2)n(CCCC(=O)Nc2cc(C)ccc2OC)c1C	-14%	-13%[46.1 µM]	·	-18%	-16%	19%
COc1ccc(O)c(N)c1	·	·	·	·	·	3.2µM*
CCCn1c(=S)[nH]c2cc(C(=O)N3CCc4ccccc43)ccc2c1=O	·	-2%	?	-9%	·	4%
COc1ccccc1C(CCNS(=O)(=O)c1ccc(C)cc1)c1ccco1 (centres undefined)	·	·	-8%	18%	·	-20%
COc1ccc(C(C)=O)cc1CSc1nc2cc(C(=O)O)ccc2c(=O)n1Cc1ccccc1	-16%	2%	?	-20%	-10%	22µM*
COCc1cc(C)nc(N/N=C/c2ccc(-c3ccc(Cl)cc3[N+](=O)[O-])o2)c1C#N	-2%	-10%[46.1 µM]	-3%[46.1 µM]	-14%	-6%	8.9µM*
COc1ccc(OC)c(C(=O)c2ccc(C(=O)Nc3ccc4ccccc4c3)cc2)c1	-6%	10µM*	?	-12%	-2%	-7%
Nc1ccc(C(=O)OCc2nc3c(ccc4ccccc43)[nH]2)cc1	-24%	8.9µM*	?	9%	-29%	-6%
CCN(CC)C(=O)CSc1nc2ccc(NC(=O)CSc3nnc(COc4ccccc4C)n3C)cc2s1	?	?	-22%	22µM*	-10%[1.46 µM]	-27%
SMILES	Vaccinia Venus	Lassa entry inh	Marburg entry inh	FMDV inh	VACV mCherry inh	Sm TGR inh
O=C(O)C1Nc2ccc(Br)cc2C2C=CCC12 (centres undefined)	·	·	·	-11%	·	0.89µM*
O=C(CSc1nnnn1C1CC2CCC1C2)Nc1ccnc2ccccc12 (centres undefined)	?	?	?	40µM*	·	2%
Nc1ncnc(N)c1N=Nc1ccccc1	?	?	5µM*	-22%	?	-13%
Oc1ccc(Cl)cc1C1=NNC(c2cccs2)C1 (centres undefined)	-8%	·	·	10%	?	18µM*
COc1ccc(Cn2c(=O)[nH]c3cc(C(=O)N4CCN(c5ccccc5OC)CC4)ccc3c2=O)cc1	-28%	?	?	18µM*	?	0%
Cc1ccccc1NS(=O)(=O)c1cc(C(=O)NCCC2=CCCCC2)ccc1C	-25%	?	-45%	·	?	-1%
COc1ccccc1CNC(=O)CCS(=O)(=O)c1ccc2c(c1)oc(=O)n2C	-6%	?	·	-10%	-3%	-3%
CC(=O)OCC1=C[C@@H]2OC(=O)C3=CO[C@@H](O[C@@H]4O[C@H](CO)[C@@H](O)[C@H](O)[C@H]4O)[C@H]1[C@@H]32	35%	·	·	-16%	18%	3%
CC(C)=CCN1C(=O)[C@@]2(CC(C)=CC[C@@H](COc3ccccc3)O2)c2ccccc21	·	?	3%[14.2 µM]	·	·	·
Cc1ccc(C(=O)n2nc(C)c(S(=O)(=O)N3CCCCCC3)c2C)cc1	-7%	24%[46.1 µM]	·	-8%	-11%	1%
COC(=O)/C(=C/c1ccco1)NC(=O)c1ccccc1	-9%	-14%	?	-10%	-10%	-5%
O=[N+]([O-])c1ccc(CSc2ccc(-c3ccccn3)nn2)cc1	-15%	-1%[46.1 µM]	14%[46.1 µM]	-14%	-8%	8%
O=C(Nc1cccc(S(=O)(=O)Nc2ccccc2Cl)c1)c1ccc(Cl)nc1	-25%	?	?	28µM*	?	10%
COc1cccc(-c2nc(NC(C)(C)C)c3ccccc3n2)c1O	·	?	-27%	25µM*	·	-8%
COc1c(C)cccc1C(=O)Nc1ccc(Cl)c(-c2nc3cc(C)ccc3o2)c1	-12%	?	-1%[46.1 µM]	3%	i	3%
CSc1c(SCc2ccccc2)cnn(-c2ccccc2)c1=O	-28%	5.2µM*	28%	-17%	i	-1%
Nc1nc(Cl)cc(N2CCC(c3cc(-c4ccc(Cl)cc4)n[nH]3)CC2)n1	·	6.5µM*	?	16µM*	·	-24%
COc1cccc2c1Oc1ncccc1N(C(=O)Nc1cccc(Cl)c1)C2	-23%	?	·	-17%	-19%	5%
O=S(=O)(c1ccccc1)c1nc(-c2cccs2)oc1NCCCn1ccnc1	-15%	5%	0%	10%	·	?
COc1ccccc1NC(=O)c1cc2cc3ccc(OC)c(Cl)c3nc2s1	-12%[7.34 µM]	-3%[46.1 µM]	·	-10%	-7%[7.34 µM]	-8%
CCOC(=O)CNC(=O)CSc1nnc(C)c(=O)[nH]1	5%	8%	-3%	-22%	i	-1%
